IEC-6 tox – cytotoxicity in IEC-6 intestinal epithelial cells, primary screen, cytotoxicity control for KLF5 inhibitor project, cell-based, luminescence; IEC-6 cytotoxicity, luminescence viability; inhibition, % at 5 µM; 290,000 tested, 0.78% active; AID 1825, 2009; in the data active means inhibition above about 22%
APP transl inh – inhibitors of APP translation via 5'UTR reporter, primary screen, APP 5'UTR luciferase, SH-SY5Y cells | SH-SY5Y APP 5'UTR-luciferase reporter, luminescence | inhibition, % at 2 µM | 190,000 tested, 0.82% active;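 active means inhibition above a set limit, derived from the sample mean plus 3 SD, cut at about 45% in these data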
KLF5 inh – KLF5 expression inhibitors, primary screen, DLD-1 cells, luminescence. AID 1700, 2009. 290,000 tested, 0.23% active. DLD-1 KLF5 promoter-luciferase reporter. inhibition, % at 5 µM;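 active means inhibition above a per-plate limit of that plate's mean compound inhibition plus 3 SD, cut at about 60% in these data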;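 further: higher means less KLF5 promoter-driven luciferase light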
Ba/F3 V617F tox – reduced viability of JAK2V617F-dependent Ba/F3 cells, primary screen, JAK2V617F inhibitor project, cell-based, Ba/F3 EpoR-JAK2V617F, luminescence; inhibition, % at 5.6 µM; 220,000 tested, 1.1% active; ATP luminescence;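 active means inhibition above the campaign mean plus 3 SD over all tested compounds, cut at about 24% in these data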;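 further: cytokine-independent growth of Ba/F3 cells driven by EpoR plus mutant JAK2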
BaF3 parental – parental Ba/F3 cell viability inhibition, counter-screen for JAK2V617F inhibitor project, murine pro-B, CellTiter-Glo luminescence; CellTiter-Glo ATP luminescence; inhibition, % at 5.6 µM; 220,000 tested, 1.1% active; AID 1486, 2009;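 active means inhibition above a per-campaign cutoff, the mean inhibition of all tested compounds plus 3 SD, cut at about 27% in these data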
BaF3 parental 2 – parental Ba/F3 cell viability inhibition, counter-screen for JAK2V617F inhibitor project, murine pro-B, CellTiter-Glo luminescence | shares compounds with Ba/F3 V617F tox | cells kept alive by added IL-3 | inhibition, % at 5.6 µM | 580 tested, 31% active;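 active means cell growth inhibition above the hit limit set in the earlier mutant JAK2 cell screen, cut at about 27% in these data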
JAK2V617F conf – viability loss in Ba/F3 EpoR-JAK2V617F cells, confirmation, JAK2V617F inhibitor project, cell-based, luminescence, triplicate. shares compounds with Ba/F3 V617F tox. CellTiter-Glo luminescence. inhibition, % at 5.6 µM. 580 tested, 66% active. AID 1521, 2009;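 active means mean inhibition above the hit cutoff derived in the earlier primary screen, cut at about 25% in these data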;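 further: higher means lower luminescence from reduced cell ATP and viability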
Hits are given with their value; - = inactive; . = no result shown. The list is not random: actives were taken first. Their share in the collection is about 1.9%.

SMILES | IEC-6 tox | APP transl inh | KLF5 inh | Ba/F3 V617F tox | BaF3 parental | BaF3 parental 2 | JAK2V617F conf
Cn1cccc1/C=C1\CC(C(C)(C)C)C/C(=C\c2cccn2C)C1=O (centres undefined) | - | - | - | - | - | . | .
CCCC(C)NC(=S)NC(=O)c1cc(S(=O)(=O)N2CCOCC2)ccc1C (centres undefined) | - | - | - | - | - | . | .
Nc1ccc(Sc2cc(Cl)nc(N)n2)cc1 | - | - | - | - | - | . | .
CC1(C)CC(=O)C(C=NCCN2CCN(C(=S)Nc3ccc(F)cc3)CC2)=C(O)C1 | - | - | - | 37 | - | - | 40
CCOc1ccc(C(=O)N(Cc2ccc(OC)cc2)Cc2cc3cc(OC)ccc3[nH]c2=O)cc1 | - | - | - | 46 | - | - | -
COc1nc(-c2ccccc2)cc(-c2ccc3c(c2)OCO3)c1C#N | - | . | - | - | - | . | .
NS(=O)(=O)c1ccc(-n2nncc2C23CC4CC(CC(C4)C2)C3)cc1 | - | - | - | - | - | . | .
Cc1cc(C(=O)Nc2cnc3ccccc3c2)ccc1[N+](=O)[O-] | - | - | - | 28 | - | - | -
Nc1ccc2c(c1)C(=O)C(=O)c1ccccc1-2 | - | 88 | - | 44 | - | 107 | 99
COc1ccc(C(=O)OCC(=O)NCc2ccccc2)c(OC)c1OC | - | - | - | 103 | - | - | -
Cc1ccc2c(CC(=O)NCC3COc4ccccc4O3)coc2c1 (centres undefined) | - | - | - | - | - | . | .
Cc1[nH]c(=S)[nH]c(=O)c1CCOc1ccccc1 | - | - | - | - | - | . | .
O=C1C2CCCN2C(c2ccc(F)cc2)N1c1ccc(Cl)cc1 (centres undefined) | - | - | - | 42 | - | - | -
O=C(Cn1c2[n+](c3ccc(C(F)(F)F)cc31)CCCCC2)Nc1ccccc1 | - | - | - | - | - | . | .
CCc1cccc(C)c1NC(=O)N(C)C1CCCCC1 | - | . | - | - | - | . | .
O=C(CN1C(=O)c2ccccc2S1(=O)=O)c1ccc(F)cc1 | - | . | - | - | - | . | .
Cc1cc(NCc2ccccn2)n2nc(C)c(-c3ccc(Cl)cc3)c2n1 | - | . | - | - | - | . | .
COCc1c(C#N)c(NCCc2ccccc2)nc(C)c1[N+](=O)[O-] | - | - | - | - | - | . | .
O=C1N/C(=C\c2ccccc2)c2ccccc21 | - | - | - | 38 | - | - | 45
Cc1ncc([N+](=O)[O-])n1Cc1ccc(Cl)cc1 | - | - | - | - | - | . | .
CC(=O)c1nn(-c2cccc(Br)c2)cc1C(=O)c1ccccc1 | - | - | - | 56 | - | - | -
COc1cccc(/C=N/NC(=O)c2[nH]c(C)c(C(=O)N/N=C/c3cccc(OC)c3O)c2C)c1O | - | - | - | 42 | - | - | 70
CCCCc1ccc(NC(=O)CSC2=C(C#N)C(c3ccco3)C3=C(CCCC3=O)N2)cc1 (centres undefined) | - | - | - | - | - | . | .
Cc1ccc(C)c(Sc2ccc(NC(=O)CCl)cc2)c1 | - | 60 | - | 50 | - | - | 86
c1ccc(Sc2cccc3ccccc23)c(CNC2=NCCN2)c1 | - | - | - | 34 | - | 39 | 48
SMILES | IEC-6 tox | APP transl inh | KLF5 inh | Ba/F3 V617F tox | BaF3 parental | BaF3 parental 2 | JAK2V617F conf
CCCc1nc([N+](=O)[O-])c(S(=O)(=O)c2ccccc2)n1CC(C)C | - | - | - | 29 | - | - | 33
Cc1cccc(CN(C(=S)Nc2c(C)cccc2C)c2cccnc2)c1 | - | - | - | 102 | - | - | -
Cc1ccc(Nc2nc(-c3sc(N)nc3C)cs2)cc1 | - | . | - | . | . | . | .
Clc1cccc(NC2=NCCC2)c1 | - | - | - | - | - | . | .
O=c1[nH]c2ccc(N/C(=N/S(=O)(=O)c3ccccc3)c3ccccc3)cc2[nH]1 | - | - | - | 29 | - | - | -
COc1cccc(C2(O)CCN(C(=O)c3cccs3)CC2)c1 | - | - | - | 55 | - | - | -
CCC(=O)NC(c1ccc(C)cc1)c1cc([N+](=O)[O-])c2cccnc2c1O (centres undefined) | - | - | - | - | - | . | .
CCCCCCCCCCCC(=O)NC1CCS(=O)(=O)C1 (centres undefined) | - | - | - | 70 | - | - | -
S=c1[nH]nc(-c2ccc(Cl)cc2)n1/N=C/c1ccco1 | - | . | - | - | - | . | .
CC(=O)c1ccc(N2CCN(C(=O)c3ccc4ccccc4n3)CC2)cc1 | - | - | - | 76 | - | - | -
COc1ccc(Cn2cnc3c(N)c(C)c(C)cc32)cc1 | - | - | - | - | - | . | .
O=C(Nc1ccccc1)c1ccc(Nc2c([N+](=O)[O-])cc([N+](=O)[O-])c3ccccc23)cc1 | - | - | - | - | - | . | .
COc1cc(/C=N/NC(=O)CCc2n[nH]c(=O)[nH]c2=O)cc(OC)c1OC | - | - | - | - | - | . | .
O=C(NC1CC1)C1=C[C@H](c2csc3ccccc23)C[C@H](OCCCCO)O1 | - | - | - | - | - | . | .
O=[N+]([O-])c1ccc(N2CCCCC2)c(-c2nn[nH]n2)c1 | - | - | - | - | - | . | .
Cc1ccc(N(CC(O)CN2C(=O)NC(C)(C)C2=O)S(=O)(=O)c2ccc(C)cc2)cc1 (centres undefined) | - | . | - | 25 | - | - | -
CCOC(=O)c1c(NC(=O)C(C)N2CCN(C(=O)c3ccco3)CC2)sc2c1CCCC2 (centres undefined) | - | - | - | 28 | - | - | -
CCN(CC)C(=O)C1=C(C)NC(=O)NC1c1c(F)cccc1Cl (centres undefined) | - | - | - | 29 | - | - | -
COc1cccc(C2/C(=C(/O)c3ccc4c(c3)CC(C)O4)C(=O)C(=O)N2c2nnc(C)s2)c1 (centres undefined) | - | . | - | . | . | . | .
CCOC(=O)CSc1nc2ccccc2n2cnnc12 | - | - | - | - | - | . | .
O=C(c1cc(COc2ccc3ncccc3c2)on1)N1CCCC1 | - | . | - | . | . | . | .
COc1ccc(OC)c(NC(=O)c2nnn(Cc3ccccc3C)c2N)c1 | - | - | - | 24 | - | 37 | 30
CC(=NC1CC1)c1c(-c2ccccc2)[nH]n(-c2nc3ccccc3s2)c1=O | - | - | - | - | - | . | .
Cc1ccc(NC(=S)N2CCN(C3CCCCC3)CC2)cc1 | - | - | - | 61 | - | - | 40
CSCC[C@H](NC(=O)[C@H](Cc1ccccc1)n1c(=O)[nH]c2ccccc2c1=O)C(=O)N1CCC[C@@H]1C(=O)O | - | . | - | . | . | . | .
Cc1ccc(/C=N/NC(=O)C(=O)N/N=C/c2ccc(C)o2)o1 | - | - | - | 45 | - | - | -
O=C(NC(=S)Nc1ccccn1)c1ccc([N+](=O)[O-])cc1 | - | - | - | - | - | . | .
CN1CCN(C(=S)Nc2ccc(Cl)cc2)CC1 | - | - | - | 27 | - | - | 46
FC(F)(F)c1n[nH]c(=S)n1/N=C/c1ccco1 | - | - | - | 35 | - | - | -

Bioassay records: PubChem, several laboratories
